Sampled rows, rich in hits. Any-hit rate of the full collection: about 31%.
CYP2C9 inhib: human CYP2C9 inhibition; P11712; AID 777; CYP2C9 Supersomes, luciferin-H conversion, luminescence; inhibition, % at 5 µM; actives 20% (n = 96,000);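 active = blocking of liver enzyme CYP2C9 beyond about 50% at 5 µM, limit read from the data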
CYP2C19 act: cytochrome P450 2C19 (human) activation; P33261; recombinant CYP2C19, luciferin-H EGE luminescence; stronger effect = higher value; 0 = fully inhibited enzyme, 1 = untreated enzyme; activation factor at 5 µM; 96,000 tested, under 10 active;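 active = activation factor of at least 2 at 5 µM in the primary screen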;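 note: 0 = wells with 2.5 mM tranylcypromine and 1 = vehicle-only wells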
Target sequence (P33261 whole entry, looked up): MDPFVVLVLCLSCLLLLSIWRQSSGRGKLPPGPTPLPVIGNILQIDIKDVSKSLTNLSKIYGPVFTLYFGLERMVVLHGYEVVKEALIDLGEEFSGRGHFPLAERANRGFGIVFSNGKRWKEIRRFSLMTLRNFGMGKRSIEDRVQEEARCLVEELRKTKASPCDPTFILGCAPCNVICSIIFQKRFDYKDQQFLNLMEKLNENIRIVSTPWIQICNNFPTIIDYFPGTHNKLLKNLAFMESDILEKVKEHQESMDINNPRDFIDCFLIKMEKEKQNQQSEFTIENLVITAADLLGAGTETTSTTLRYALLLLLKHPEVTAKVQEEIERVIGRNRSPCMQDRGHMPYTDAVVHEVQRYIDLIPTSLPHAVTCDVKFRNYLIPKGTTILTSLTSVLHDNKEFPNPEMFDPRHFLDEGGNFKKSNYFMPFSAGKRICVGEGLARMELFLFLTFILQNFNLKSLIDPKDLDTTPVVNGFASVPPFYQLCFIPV
CYP2C9 activ: activators of human CYP2C9; P11712; recombinant CYP2C9, luciferin-H conversion, luminescence; stronger effect = higher value; factor 1 = untreated enzyme, 0 = blocked; activation factor at 5 µM; actives 1.4% (n = 96,000); AID 1024;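 active = activation factor of 2 or more for CYP2C9 at a 5 µM dose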;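 note: 0 = sulfaphenazole-blocked wells and 1 = vehicle-only wells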
CYP2C19 inhib: human CYP2C19 inhibition; actives 21% (n = 96,000); CYP2C19 Supersomes, luciferin-H EGE luminescence, 30 min; AID 778; P33261; inhibition, % at 5 µM;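 active = CYP2C19 inhibition above a set limit at 5 µM in the primary screen, cut at about 50% in these data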;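 note: plate controls were negative control wells for no effect and 2.5 mM tranylcypromine positive control for full effect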
Numbers without * were called inactive.

SMILES | CYP2C9 inhib | CYP2C19 act | CYP2C9 activ | CYP2C19 inhib
CCCCCn1c(S(=O)(=O)O)nc2ccccc21 | 12 | 0.9 | 0.9 | 6
Cc1c(Br)c([N+](=O)[O-])nn1CC(=O)NCc1cccnc1 | 68* | 0.1 | 0.3 | 90*
CCn1c2ccccc2c2nc3cc(OC)c(OC)cc3nc21 | 46 | 0.8 | 0.5 | 19
CCOC(=O)CCc1c(C)c2ccc(OCC(=O)N(CC)CC)c(C)c2oc1=O | 51* | 0.7 | 0.5 | 34
CCn1c(SCC(=O)Nc2sc3c(c2C(N)=O)CCC(C)C3)nnc1-c1ccco1 (stereo not drawn) | 41 | 0.8 | 0.6 | 22
Cc1cccc(NC(=S)NCc2cccs2)c1C | 12 | 0.5 | 0.9 | 52*
O=C(c1cc(-c2ccco2)nn1-c1cccc(Cl)c1)N1CCCCC1 | 87* | 0.4 | 0.1 | 64*
O=C(NCc1ccco1)C1CCN(C(=O)c2cc3sccc3n2Cc2ccc(F)cc2)CC1 | 98* | 0.1 | 0 | 86*
O=C(Nc1ccc2c(c1)OCCO2)c1ccccc1F | -4 | 1 | 1 | 4
O=c1c([N+](=O)[O-])c(N2CCCCC2)c2ccccc2n1-c1ccccc1 | -12 | 1.1 | 1.1 | -9
COC(=O)CC1=C(C(=O)OC)C(c2cccc(OCC(N)=O)c2)C(C#N)=C(N)O1 (stereo not drawn) | 3 | 0.9 | 1 | 12
CCCCNC(=O)c1ccc2c(c1)N(CC)C(=O)c1ccccc1S2(=O)=O | 90* | 0.5 | 0.1 | 46
CCN1CCN(C(=O)CN(C)S(=O)(=O)c2ccc(Cl)cc2)CC1 | -4 | 1 | 1 | 2
CCOC(=O)C1CCN(S(=O)(=O)c2cc(Cl)c(C)cc2OC)CC1 | 3 | 0 | 1 | 98*
COCCCn1c(SCc2cccc(C(F)(F)F)c2)nc2cc(OC)c(OC)cc2c1=N | 82* | 0.6 | 0.2 | 39
CC(=O)Nc1ccc(S(=O)(=O)NNC(=O)COc2cc(C)ccc2C(C)C)cc1 | 10 | 0.8 | 0.9 | 18
Cc1nc2ccccc2c(=O)n1N | 97* | 0.2 | 0 | 77*
COc1ccc(/C=N/NC(=O)c2cc(-c3ccccc3OC)nc3ccccc23)cc1COC(C)=O | 72* | 0.6 | 0.3 | 44
Cc1cc(NC(=O)c2cc3ncc(Br)cn3n2)no1 | 17 | 1.1 | 0.8 | -8
COC(=O)c1cc2c(C)nn(-c3ccccc3)c2s1 | 10 | 0.5 | 0.9 | 52*
COC(=O)CC1=C(C(=O)OC)C(c2ccc3c(c2Cl)OCO3)C(C#N)=C(N)O1 (stereo not drawn) | 3 | 0.7 | 1 | 33
Cc1cccc(NS(=O)(=O)c2ccc(C3CCCCC3)cc2)c1 | 44 | 0.3 | 0.6 | 69*
O=C(c1ccc2ccccc2n1)N1CCN(c2ccccc2O)CC1 | 41 | 0.4 | 0.6 | 58*
COc1cccc(-c2nc(CS(=O)CC(=O)NC3CCCC3)c(C)o2)c1 (stereo not drawn) | 57* | 0.7 | 0.4 | 30
CCCn1cnc2c(c1=O)c1nc3ccccc3nc1n2CCc1ccccc1 | 39 | 0.1 | 0.6 | 90*
SMILES | CYP2C9 inhib | CYP2C19 act | CYP2C9 activ | CYP2C19 inhib
COc1cc(/C=N\NC(=O)c2sc(N)nc2C)cc(OC)c1OC | -14 | 1.1 | 1.1 | -9
CCCOCCOC(=O)C1=C(C)NC(=O)NC1c1cc(Cl)c(O)c(OC)c1 (stereo not drawn) | 3 | 0.9 | 1 | 6
C=CCn1c(SCC(=O)N2CCN(C(=O)c3ccco3)CC2)nc2sc(CC)cc2c1=O | 99* | 0.1 | 0 | 90*
CCc1nnc(NC(=O)CSc2nnc(-c3ccco3)n2C)s1 | 12 | 0.9 | 0.9 | 9
S=c1sc2c(N3CCN(Cc4ccccc4)CC3)ncnc2n1-c1ccccc1 | 60* | 0.6 | 0.4 | 38
Cc1cccc(S(=O)(=O)N(CC(=O)Nc2ccccc2C)Cc2ccco2)c1 | 53* | 0.6 | 0.5 | 43
CCOCCCNC(=O)C(NC(=O)CNC(C)=O)c1ccc(Cl)cc1 (stereo not drawn) | -7 | 1.1 | 1.1 | -14
COc1ccc(NS(=O)(=O)c2cccc(C(=O)OCC(=O)Nc3cc(C)on3)c2)cc1 | 71* | 0.9 | 0.3 | 10
O=C(CCCC(=O)N(CC(=O)NC1CCCC1)Cc1ccccc1)Nc1ccccn1 | 50* | 0.5 | 0.5 | 46
C=CCn1c(SCC(=O)NC2CCS(=O)(=O)C2)nc2sc(CC)cc2c1=O (stereo not drawn) | 42 | 0.9 | 0.6 | 5
COc1ccc(N2CCN(c3oc(COc4ccc(Cl)cc4Cl)nc3C#N)CC2)cc1 | 50 | 0.8 | 0.5 | 25
COc1ccccc1NC(=O)CSc1nnnn1Cc1ccccc1 | 2 | 0.1 | 1 | 92*
O=C(NCc1ccco1)c1cc2c(s1)CCCCC2 | -2 | 0.9 | 1 | 9
CCOC(=O)Cn1c(=O)c2c(nc(Br)n2Cc2ccc(Cl)cc2)n(C)c1=O | 56* | 0.6 | 0.4 | 44
O=C1CSC(c2cn(-c3ccccc3)nc2-c2cc3ccccc3oc2=O)N1Cc1ccco1 (stereo not drawn) | 76* | 0.4 | 0.2 | 55*
O=C(COC(=O)c1ccc(S(=O)(=O)NCc2ccco2)cc1)NC1CCCCCC1 | 47 | 0.9 | 0.5 | 13
Cc1ccc(C(=O)NCc2nnc(SCC(=O)Nc3sc4c(c3C#N)CCCC4)n2C)cc1 | 20 | 0.9 | 0.8 | 6
CNc1cc(CS(=O)c2ccccc2)nc(-c2ccccc2)n1 (stereo not drawn) | 3 | 0.1 | 1 | 93*
CCSc1nc2sc3c(c2c(=O)[nH]1)CC(C)(CC)OC3 (stereo not drawn) | 12 | 1 | 0.9 | 0
CCOC(=O)CSc1nc2c(c(-c3ccc(C)o3)c1C#N)CCCC2 | 47 | 0.3 | 0.5 | 70*
COCCNC(=O)CSc1nc2cc(OC)c(OC)cc2c(=O)n1Cc1ccco1 | 83* | 0.7 | 0.2 | 28
Cc1cccc(NC(=O)c2ccccc2O)c1C | 34 | 0.8 | 0.7 | 16
Cc1ccc(SCCNS(=O)(=O)c2ccc(F)cc2)cc1 | 88* | 0 | 0.1 | 96*
CCc1ccccc1OCc1nnc(N)s1 | -26 | 0.6 | 1.3 | 35
COc1cc2c(cc1OC)C(COc1ccc(F)cc1)N(C(=O)c1ccco1)CC2 (stereo not drawn) | 76* | 0.1 | 0.2 | 86*
SMILES | CYP2C9 inhib | CYP2C19 act | CYP2C9 activ | CYP2C19 inhib
Cc1onc(-c2ccccc2Cl)c1C(=O)Nc1ccc(S(=O)(=O)N2CCCC2)cc1 | 75* | 0.7 | 0.3 | 30
CCOc1ccccc1N1CCN(C(=O)c2cc(C)oc2C)CC1 | 27 | 0.3 | 0.7 | 68*
COc1cccc2cc(C(=O)Nc3cccc(C)n3)c(=O)oc12 | -13 | 0.8 | 1.1 | 19
Cc1[nH]c2ccccc2c1C(=O)CN1CCSCC1 | 35 | 0.2 | 0.6 | 77*
CCC(C(=O)Nc1cc(C)on1)c1ccccc1 (stereo not drawn) | 54* | 0.3 | 0.5 | 65*
Cc1cc(=O)oc2cc(OCC(=O)NCc3ccncc3)ccc12 | 91* | 0.3 | 0.1 | 65*
COc1cccc(-c2csc(N3CCN(S(=O)(=O)c4ccc(F)cc4)CC3)n2)c1 | 13 | 1 | 0.9 | -4
Clc1ccc2noc(-c3ccccc3)c2c1 | 2 | 1 | 1 | 2
Cc1ccc2nc(NCc3ccccc3)[nH]c2c1 | 24 | 0.1 | 0.8 | 88*
